From PubChem
The list is not random: actives were taken first. Their share in the collection is about 4%.
697 NFkB inh – inhibitors of the PMA/ionomycin-induced NF-kB reporter in 697 B cells. 697 B-cell NF-kB luciferase reporter, 16 h. inhibition, % at 4 µM. 330,000 tested, 0.33% active. AID 435022; in the data active = inhibition above about 35%
Beta apoptosis – blocks beta cell apoptosis; INS-1E cytokine-induced death, ATP luminescence, 48 h; percent of positive-control rescue, neutral wells zero; protection from apoptosis, % (test concentration not listed); 300,000 tested, 0.8% active;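 active = Every replicate reaches about 75%, or at least half do and their mean reaches it too, limit read from the data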;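 also: higher means more ATP so stronger rescue from cytokine killing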
Jurkat NFkB inh – inhibitors of the PMA/ionomycin-induced NF-kB reporter in Jurkat cells; 330,000 tested, 0.53% active; inhibition, % at 4 µM; AID 435003; PMA/ionomycin-induced NF-kB luciferase reporter, luminescence; in the data active = inhibition above about 50%
Mdm2 MdmX PPI – human Mdm2/MdmX binding inhibition; O15151+Q00987; SaOS-2 split-luciferase Mdm2/MdmX complementation, luminescence; inhibition, % at 8 µM; 330,000 tested, 3% active;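 active = inhibition of at least 50% at 8 µM in the primary screen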
Target sequence (O15151 whole entry, looked up): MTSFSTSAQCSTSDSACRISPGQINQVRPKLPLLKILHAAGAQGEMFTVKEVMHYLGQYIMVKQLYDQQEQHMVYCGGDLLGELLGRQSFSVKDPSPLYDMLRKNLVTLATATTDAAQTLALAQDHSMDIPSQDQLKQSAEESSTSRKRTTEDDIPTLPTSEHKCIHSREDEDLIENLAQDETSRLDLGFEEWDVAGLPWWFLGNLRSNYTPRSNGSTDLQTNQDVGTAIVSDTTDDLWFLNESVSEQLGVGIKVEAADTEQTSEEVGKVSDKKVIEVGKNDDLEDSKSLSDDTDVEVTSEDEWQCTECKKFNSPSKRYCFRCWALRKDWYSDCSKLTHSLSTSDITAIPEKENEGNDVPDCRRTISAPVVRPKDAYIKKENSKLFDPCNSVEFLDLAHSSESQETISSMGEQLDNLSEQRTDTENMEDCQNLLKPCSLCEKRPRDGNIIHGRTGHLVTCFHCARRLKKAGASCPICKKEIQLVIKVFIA
Target sequence (Q00987 whole entry, looked up): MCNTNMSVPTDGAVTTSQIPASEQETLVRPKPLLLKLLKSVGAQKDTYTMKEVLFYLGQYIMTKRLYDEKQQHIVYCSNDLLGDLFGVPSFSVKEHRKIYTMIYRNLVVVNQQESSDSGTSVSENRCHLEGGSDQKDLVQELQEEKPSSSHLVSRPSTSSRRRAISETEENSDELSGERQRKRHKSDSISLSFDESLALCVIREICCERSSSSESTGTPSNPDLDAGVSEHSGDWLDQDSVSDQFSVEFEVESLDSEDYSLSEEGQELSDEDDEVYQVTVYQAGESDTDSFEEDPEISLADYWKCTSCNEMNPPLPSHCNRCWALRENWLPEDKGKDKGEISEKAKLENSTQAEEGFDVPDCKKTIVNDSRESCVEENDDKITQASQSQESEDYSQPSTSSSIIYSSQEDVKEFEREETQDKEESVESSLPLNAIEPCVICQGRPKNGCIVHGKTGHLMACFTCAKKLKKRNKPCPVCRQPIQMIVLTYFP
Gli-Sufu antag – Gli-Sufu pathway antagonism; Sufu-KO-LIGHT fibroblasts, Gli luciferase reporter luminescence; inhibition, % at 5 µM; 340,000 tested, 0.74% active; AID 588413;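 active = inhibition above about 55%, limit read from the data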
Mdm2-MdmX conf – confirmation of human Mdm2/MdmX interaction inhibitors | shares compounds with Mdm2 MdmX PPI | Mdm2-MdmX binding, luminescent assay | inhibition, % at 8 µM | 10,000 tested, 55% active; in the data active = inhibition above about 40%
FLuc counter – full-length luciferase inhibition in Mdm2/MdmX counter-screen; AID 504607; 6,200 tested, 77% active; inhibition, % at 8 µM; SaOS-2 full-length luciferase counterscreen, luminescence; shares compounds with Mdm2 MdmX PPI;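 active = mean inhibition at 8 µM reaching about 37%, which flags the compound as non-specific, limit read from the data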;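 also: p53-null SaOS-2 cells with luciferase driven by a doxycycline-inducible promoter; compound on cells about two nights before reading with doxycycline added after day one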
Large screens that a line does not name were inactive (follow-up assays come after a bar, where shown).

C=CS(=O)(=O)N(Cc1ccc(Cl)c(Cl)c1)C[C@@H](O)CO	Mdm2 MdmX PPI 81.0 (no result: Beta apoptosis, Jurkat NFkB inh) | Mdm2-MdmX conf 83.6 | FLuc counter 55.0
CCc1nc2ccccc2c(C(=O)Nc2cc(C)ccc2C)c1C	none
CCN(Cc1cnn(C)c1)C(=O)c1cc(COc2ccc(F)cc2F)on1	none
CCOc1cc(C)c(Cl)cc1S(=O)(=O)n1ccnc1	none
O=C(CNC(=O)c1ccc(Br)o1)NCc1ccccc1	none
CCc1cc(CNC(=O)C2CCC(=O)N(Cc3ccc(Cl)cc3)C2)on1 (centres undefined)	none
O=C1NCCN1CCNS(=O)(=O)c1cc(C(F)(F)F)cc(C(F)(F)F)c1	none
Cc1ccc(-c2cc(C(F)F)nc3sc4c(=O)[nH]cnc4c23)cc1	Mdm2 MdmX PPI 70.9 | Mdm2-MdmX conf inactive
COc1nc(OC)nc(Oc2ccc(Cl)cc2[N+](=O)[O-])n1	none
C/C(=N\Nc1ncnc2sc(C)c(C)c12)c1ccccn1	Beta apoptosis 98.3, Mdm2 MdmX PPI 98.7, Gli-Sufu antag 93.6 | Mdm2-MdmX conf 61.0 | FLuc counter 76.6
COC(=O)[C@@]12CCCCN1[C@H](c1ccc(-c3ccc(Cl)c(Cl)c3)cc1)[C@H]1C(=O)N(C)C(=O)[C@H]12	Mdm2 MdmX PPI 67 | Mdm2-MdmX conf inactive
COc1ccc(-c2nc(N/N=C(\C)c3ccc(O)cc3)c3ccccc3n2)cc1	Mdm2 MdmX PPI 86 | Mdm2-MdmX conf inactive
O=C(Nc1ccc(-c2csc(Nc3cccc(C(F)(F)F)c3)n2)cc1)c1cc([N+](=O)[O-])cc(C(F)(F)F)c1	Beta apoptosis 111, Mdm2 MdmX PPI 68 | Mdm2-MdmX conf inactive
COc1cc(C(O)CO)ccc1OS(=O)(=O)O (centres undefined)	none
Cc1ccc2nc(NC(=O)C3CCN(c4ncnc5sc(C)c(C)c45)CC3)sc2c1	none
Cc1ccc(-n2ncc(C(=O)Nc3ccc(Cl)cc3)c2C2CCNCC2)cc1C	Mdm2 MdmX PPI 61 | Mdm2-MdmX conf 54 | FLuc counter 77
CCN(CC(=O)Nc1ccccc1C(F)(F)F)C(=O)CN1C(=O)NC(C)(c2ccccc2)C1=O (centres undefined)	none
COc1ccc(C)cc1S(=O)(=O)NNc1nc(C)cc(C)n1	none
COc1cc(-c2nc(C(=O)NC3CCN(Cc4ccccc4)CC3)cc3c2[nH]c2ccccc23)cc(OC)c1OC	Mdm2 MdmX PPI 79 | Mdm2-MdmX conf 56 | FLuc counter 50
CCCCCCSc1ccc([C@@H]2[C@H]3C(=O)N(C)C(=O)[C@H]3[C@]3(C(=O)OC)CCCCN23)cc1	none
O=C(Cc1ccc([N+](=O)[O-])cc1)Nc1nnc(C2CC2)s1	none
CN(C)CCCN(C(=O)c1cc(Cl)sc1Cl)c1nc2cc3c(cc2s1)OCO3	Mdm2 MdmX PPI 54 | Mdm2-MdmX conf inactive
Cc1ccc(SCCC(=O)NNC(=O)c2ccccc2F)cc1	none
COc1cc2nc(Nc3ccc(C)c(C)c3)nc(N)c2cc1OC	Mdm2 MdmX PPI 87 | Mdm2-MdmX conf inactive
Cc1ccc(C(=O)N2CCN(c3ccc(NC(=O)c4cc(C)cc(C)c4)cc3)CC2)cc1	none
Cc1ccccc1-n1ncc2c1CC(C)(C)CC2NC(=O)c1cn[nH]c1C (centres undefined)	none (no result: Beta apoptosis)
CN[C@H]1CC[C@@H](c2ccc(Cl)c(Cl)c2)c2ccccc21	Mdm2 MdmX PPI 69 (no result: 697 NFkB inh, Beta apoptosis, Jurkat NFkB inh) | Mdm2-MdmX conf inactive
Cc1cc(C(=O)N/N=C\c2cc(C(C)(C)C)ccc2O)n[nH]1	Mdm2 MdmX PPI 65 | Mdm2-MdmX conf 60 | FLuc counter 41
